In PubChem BioAssay (EPA / NIEHS):
Several values for one entry are separate records, joined by “and”; a condition that tells them apart may be missing. Identical values can stand only once. Some compounds were tested as several samples or in several runs, with calls that do not always agree. Activity calls are given as the source filed them. Rule for the calls: active = hit-call score of the fitted dose curve at least 0.9, where 1 is the maximum; inactive = score below 0.9.

Read-out: Human Leukocyte Antigen - DR isotype (HLADR), HLA-DRA (gene 3122)
Test: BSK_BE3C_HLADR: BioMAP Diversity Plus: BE3C Assay for Human Leukocyte Antigen - DR isotype (HLADR) Biomarker Activity (AID 2283032)
Settings: primary human bronchial epithelial cells; actives raise or lower the signal
Experimental: BSK_BE3C is a cell-based, multiplexed-readout assay that uses bronchial epithelial cell, a human lung primary cell, with measurements taken at 24 hours after chemical dosing in a 96-well plate.BSK_BE3C_HLADR is an assay component measured in the BSK_BE3C assay. It measures HLA-DR antibody related to regulation of gene expression using ELISA technology.Data from the assay component BSK_BE3C_HLADR was analyzed into 1 assay endpoint. This assay endpoint, BSK_BE3C_HLADR, was analyzed with bidirectional fitting relative to DMSO as the negative control and baseline of activity. Using a type of binding reporter, gain or loss-of-signal activity can be used to understand changes in the signaling as they relate to the gene HLA-DRA. Furthermore, this assay endpoint can be referred to as a primary readout, because this assay has produced multiple assay endpoints where this one serves a signaling function. To generalize the intended target to other relatable targets, this assay endpoint is annotated to the cell adhesion molecules intended target family, where the subfamily is MHC Class II.
The levels of cell surface (or secreted, indicated by the prefix "s") biomarker endpoints were measured by ELISA. Overt cytotoxicity to cells in confluent adherent cultures (all systems other than the BT system) was assessed by measuring total protein levels using sulforhodamine B (SRB) staining in parallel cultures at the time of biomarker measurements, indicated as SRB endpoints. For proliferation assays for adherent cell types, individual cell types are cultured at sub-confluence and relative cell numbers quantified by SRB staining at time points optimized for each system (48 h: 3C and CASM3C systems; 72 h: BT and HDF3CGF systems; 96 h: SAg system). SRB was performed by staining cells with 0.1% SRB after fixation with 10% TCA and reading wells at 560 nm.Viability and proliferation of PBMC (T cells) was quantified by Alamar Blue reduction for the SAg and BT systems. For PBMC viability (referred to as PBMC Cytotoxicity within the assay endpoint names), cells were plated (75,000/well in a 96-well plate) and then chemical samples added for 1 h before addition of activators, SEB and TSST-1 (20 ng/mL final concentration each). Cells were incubated for 90 h. Then, Alamar Blue (20 uL/well) (Invitrogen, Cat DAL1100) was added for 6 h, and the plates were read with a fluorescence microplate reader at 546/580 nm (excitation/emission). For PBMC proliferation, cells were plated and activated as above but incubated for only 16 h prior to addition of Alamar Blue. Plates were read after 6 h.

SMILES | outcome | AC50
CCCCOCCOCCO | inactive | –
c1ccc(OCCOc2ccccc2)cc1 | inactive | –
CC1(C)[C@H](C=C(Cl)Cl)[C@H]1C(=O)OCc1cccc(Oc2ccccc2)c1 | inactive | –
CC(C)CCCC(C)(C)O | inactive | –
CC(C)Cc1ccc(C(C)C(=O)O)cc1 (stereo not given) | inactive | –
CC(=O)CCC=C(C)CCC=C(C)C | inactive | –
CC(=O)c1ccc(C)cc1 | inactive | –
C[C@]12CC[C@@H]3c4ccc(O)cc4CC[C@H]3[C@@H]1CC[C@@H]2O | inactive | –
CC/C(=C(\c1ccccc1)c1ccc(OCCN(C)C)cc1)c1ccccc1 | – | 9.68 µM (active) and 9.06 µM (active)
CC(=O)OC(C)(C)C1CC=C(C)CC1 (stereo not given) | – | 35.4 µM (active)
OCC(F)(OC(F)(F)C(F)(OC(F)(F)C(F)(F)C(F)(F)F)C(F)(F)F)C(F)(F)F (stereo not given) | inactive | 5.06 µM (active)
CCCCCCCCCC(=O)OCC | inactive | –
CCCCCCCC1CCCC1=O (stereo not given) | – | 30.7 µM (active)
COC(=O)c1ccc(C(=O)OC)cc1 | inactive | –
CCCCN(CCO)CCO | inactive | –
O=C(c1ccc(OCCN2CCCCC2)cc1)c1c(-c2ccc(O)cc2)sc2cc(O)ccc12 | – | 20.3 µM (active)
NC(=O)c1c(Cl)cccc1Cl | inactive | –
CC(C)(CO)CO | inactive | –
CC(=O)OCC=C(C)CCC=C(C)CCC=C(C)C | – | 3.97 µM (active)
CC1=CC(C)C(C=O)C(C)C1 (stereo not given) (tested in a mixture with another compound) | inactive | –

SMILES | outcome | AC50
CCn1cc(C(=O)O)c(=O)c2ccc(C)nc21 | inactive | –
CCCCCCCCCCCCS | – | 20 µM (active)
O=S1(=O)CC(Cl)(Cl)C(Cl)(Cl)C1 | – | 0.96 µM (active)
CC=CC(=O)C1=C(C)C=CCC1(C)C | inactive | –
OCCN1CCOCC1 | inactive | –
CCOC(=O)CCCCCCCCC(=O)OCC | inactive | –
CC(C)(C)c1cccc(O)c1 | inactive | –
O=S(=O)(O)C(F)(F)C(F)(F)OC(F)(F)C(F)(F)F | inactive | –
COc1ccccc1NC(=O)CC(C)=O | inactive | –
CCOC(=O)C=Cc1ccccc1 | inactive | –
C=CC(=O)OCC(CO)(COC(=O)C=C)COC(=O)C=C | – | 0.336 µM (active)
CCC(=O)OCC=Cc1ccccc1 | inactive | –
O=C(O)C(F)(F)C(F)(F)C(F)(F)C(F)(F)C(F)(F)C(F)(F)C(F)(F)C(F)F | – | 12.5 µM (active) and 3.23 µM (active)
O=C(O)C(F)(F)OC(F)(F)C(F)(F)OC(F)(F)C(F)(F)C(F)(F)C(F)(F)F | – | 21.2 µM (active) and 13.3 µM (active)
C=C(C)C(=O)OCCC(F)(F)C(F)(F)C(F)(F)C(F)(F)C(F)(F)C(F)(F)C(F)(F)C(F)(F)F | inactive | –
c1ccc2c(c1)-c1ccc3ccc4cccc5cc-2c1c3c45 | – | 2.57 µM (active)
C#C[C@]1(O)CC[C@H]2[C@@H]3CCc4cc(O)ccc4[C@H]3CC[C@@]21C | inactive | –
C=C(C)C(N)=O | inactive | –
O=C1OC2(c3ccc(O)cc3Oc3cc(O)ccc32)c2ccccc21 | inactive | –
